ELG1 genotoxic = genotoxicity induction in ELG1-luciferase HEK293T cells. HEK293T ELG1-luciferase reporter, luminescence, 16 h. Potency, µM (doses to about 46 µM), inactives show at the highest dose activity change, positive = activation, most hits filed as activators. actives 1.3% (n = 330,000); further: % of control where 0% means no effect; nearly all actives have a fitted effect of over 60% in size
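DMSO vehicle served as control against compound-treated ELG1-luciferase HEK293T cells; exposure lasted 16 hr at 37 °C and 5% CO2, followed by ONE-Glo luminescence detection after 30 min.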
FLuc modulator = firefly luciferase modulation, counter-screen for miR-21 project; purified FLuc, Km substrates, luminescence inhibition; Potency, µM (doses to about 57.5 µM), without a hit: top-dose activity change, negative = inhibition, most hits filed as inhibitors; actives 6.9% (n = 360,000); AID 588342;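 further: plate controls were vehicle for no effect and reference inhibitor for full effect; nearly all actives have a fitted effect of over 55% in size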
Target sequence (P08659 whole entry, looked up): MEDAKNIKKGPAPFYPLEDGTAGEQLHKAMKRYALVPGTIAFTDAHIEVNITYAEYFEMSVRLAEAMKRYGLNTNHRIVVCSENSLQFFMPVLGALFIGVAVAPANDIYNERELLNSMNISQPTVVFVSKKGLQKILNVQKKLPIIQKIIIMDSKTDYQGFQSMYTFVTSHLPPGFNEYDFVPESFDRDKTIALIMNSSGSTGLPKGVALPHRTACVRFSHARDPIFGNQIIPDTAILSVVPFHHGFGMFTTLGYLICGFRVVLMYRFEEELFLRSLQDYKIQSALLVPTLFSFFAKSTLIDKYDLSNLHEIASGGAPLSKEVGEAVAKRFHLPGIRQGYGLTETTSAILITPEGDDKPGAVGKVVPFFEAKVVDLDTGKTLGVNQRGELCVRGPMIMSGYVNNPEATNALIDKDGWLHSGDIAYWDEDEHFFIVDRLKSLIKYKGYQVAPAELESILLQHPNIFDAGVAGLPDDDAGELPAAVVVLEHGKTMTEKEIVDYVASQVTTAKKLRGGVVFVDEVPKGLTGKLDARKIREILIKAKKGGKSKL
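Biochemical qHTS of compounds, final roughly 60 µM downward over six points, against 10 nM purified firefly luciferase using Km concentrations of substrates (10 uM D-luciferin, 10 uM ATP) in Tris acetate pH 7.5 buffer; luminescence output.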
SMN2 splice enh = enhancers of SMN2 splice variant expression; AID 1458; Potency, µM (titrated, usually from 46.1 µM), for inactives: top-dose activity change, positive = activation, most hits filed as activators; HEK293 SMN2-luciferase splicing reporter, luminescence, 30-36 h; actives 2.8% (n = 210,000); further: % of control where 0% means no effect; nearly all actives have a fitted effect of over 55% in size
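qHTS luciferase splicing reporter: luminescence rises when SMN2 exon 7 is included in transfected HEK293 cells. Compound exposure lasted 30-36 h at 37C, with 4.5 mM final sodium butyrate as control, followed by a ONE-Glo read.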
NPC1 promoter act = NPC1 promoter activation; Huh7 NPC1 promoter luciferase reporter, 24 h; Potency, µM (doses to about 9.22 µM), without a hit: at the top dose activation, most hits filed as activators; actives 2.4% (n = 320,000); further: % of control where 0% means no effect; nearly all actives have a fitted effect of over 60% in size
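Luminescence read-out of NPC1 promoter-driven luciferase in stably transfected Huh7 cells; compounds delivered in DMSO and left 24 h at 37C, 5% CO2, qHTS titration format.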
Rab9 promoter act = activates the Rab9 promoter | Huh7 Rab9 promoter-luciferase reporter, luminescence, 24 h | Potency, µM (series often up to 9.22 µM), inactives show at the highest dose activation, negative = inhibition, hits mostly activators | actives 2.8% (n = 320,000); further: % of control where 0% means no effect; nearly all actives have a fitted effect of over 60% in size
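Luminescence read-out: Huh7 cells stably expressing Rab9-luciferase, treated 24 h with compound at 37 °C, then lysed with luciferase reagent for 10 min at ambient before reading.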
ELG1 repair inh = ELG1-dependent DNA repair inhibition; HEK293T ELG1-luciferase reporter, luminescence, 16 h; DNA damage induced by 5-fluorouridine; Potency, µM (series often up to 46.1 µM), for the others: at the top dose activity change, negative = inhibition, actives largely listed as inhibitors; actives 2.3% (n = 330,000); AID 504467; further: on the % scale 0 is the no-effect control and ±100 the full control effect; nearly all actives have a fitted effect of over 55% in size
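In this reporter screen, reduction of luminescence relative to DMSO vehicle indicated activity. Compounds and 5-fluorouridine were added together to 2,000 cells per well, incubated for 16 hr at 37 °C, then developed with ONE-Glo.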
An asterisk follows results filed as active; [ ] = another dose, or the depositor's remark. Hits are enriched below; roughly 9.4% of the tested compounds scored in any of these assays. The call rests on the fitted dose curve; in most records, active means well fitted curve in the direction sought with a large enough effect; inconclusive means small, poorly fitted or top-dose-only effect, or another doubt; inactive means no such curve, though single readings can be large; an effect the other way counts as inactive or inconclusive. Potency means the concentration at half of the fitted maximal effect.

COc1ccc(SCCN2CC[C@@H](C)CCC2=O)cc1 was read as ELG1 genotoxic 7%, FLuc modulator inconclusive, NPC1 promoter act 15%, Rab9 promoter act 18% and ELG1 repair inh inconclusive.
Screening C=C1CC[C@H](O)C/C1=C/C=C1\CCC[C@]2(C)C([C@H](C)CCCC(C)(C)O)CC[C@@H]12 (stereo not given in full) returned SMN2 splice enh -9%.
`Clc1cccc(/C=N/Nc2nc(Cl)nc3ccccc23)c1` gave ELG1 genotoxic inconclusive, FLuc modulator 4.8µM*, SMN2 splice enh 22µM*, NPC1 promoter act 2.8µM*, Rab9 promoter act 4µM* and ELG1 repair inh inconclusive.
Screening Cc1ccc(C)c(N2CCN(S(=O)(=O)c3ccc4oc(=O)c5ncn(C)c5c4c3)CC2)c1 returned FLuc modulator -4% and SMN2 splice enh -2%.
Screening COC(=O)[C@@]12CCCCN1[C@H](c1ccc(-c3ccc(F)cc3)c(OC)c1)[C@H]1C(=O)N(C)C(=O)[C@H]12 returned ELG1 genotoxic -7% and ELG1 repair inh 13µM*.
For COC(=O)c1ccccc1NC(=O)C1=CC(c2ccc(C)cc2)=NS(=O)(=O)N1C the results were FLuc modulator -2%.
`COc1ccc(-n2c(/C=C/c3cccc4ccccc34)nc3ccccc3c2=O)cc1Cl` gave FLuc modulator -1%.
`O=C(NCCc1ccc(Cl)cc1)c1nnc(Cc2ccc(Cl)cc2Cl)o1` gave FLuc modulator 2% and SMN2 splice enh -4%.
For O=C(/C=C/c1cccs1)NC1CC1 the results were ELG1 genotoxic 4%, FLuc modulator -18%, SMN2 splice enh 2%, NPC1 promoter act 7%, Rab9 promoter act 18% and ELG1 repair inh inconclusive.
`CC(/C=N/NC(=O)c1ccncc1)=C\c1ccc(C(C)C)cc1` gave ELG1 genotoxic 0%, FLuc modulator inconclusive, NPC1 promoter act 28%, Rab9 promoter act 2.8µM* and ELG1 repair inh inconclusive.
CCOC(=O)C(C)(C)[C@H](O)C(C)C was read as SMN2 splice enh -3%[9.22 µM].
`Clc1ccc(OCCCCCN2CCCC2)c(Br)c1` gave ELG1 genotoxic -4%, FLuc modulator -5%, SMN2 splice enh -36%, NPC1 promoter act 0%, Rab9 promoter act -2% and ELG1 repair inh 3%.
For O=S(=O)(Cc1noc(-c2ccccc2Cl)n1)c1ccccn1 the results were ELG1 genotoxic inconclusive, FLuc modulator 11µM*, NPC1 promoter act 1.6µM*, Rab9 promoter act 1.4µM* and ELG1 repair inh inconclusive.
CCn1c(-c2sc(-c3ccccc3)nc2C)n[nH]c1=S was read as ELG1 genotoxic 0%, FLuc modulator -9%, SMN2 splice enh 5%, NPC1 promoter act 2%, Rab9 promoter act -2% and ELG1 repair inh 14%.
Screening CCN(CC)C(=O)c1ccc(-c2cccs2)s1 returned ELG1 genotoxic inconclusive, FLuc modulator 11µM*, NPC1 promoter act 2.5µM*, Rab9 promoter act 3.5µM* and ELG1 repair inh inconclusive.
`O=C(CNC(=O)c1ccc(Cl)cc1Cl)OCCOc1ccccc1` gave ELG1 genotoxic 7%, FLuc modulator 17µM*, NPC1 promoter act 15%, Rab9 promoter act 13% and ELG1 repair inh inconclusive.
CCOC(=O)c1ccc(NC(=O)CC2Nc3ccccc3NC2=O)cc1 (stereo not given) was read as FLuc modulator 5% and SMN2 splice enh -16%.
`O=C(CSCc1ccc(Cl)cc1)c1ccco1` gave ELG1 genotoxic 11%, FLuc modulator 15µM*, SMN2 splice enh -4%, NPC1 promoter act 12%, Rab9 promoter act 8% and ELG1 repair inh inconclusive.
